Results taken from PubChem BioAssay.
Several values for one entry are separate records, joined by “and”; a condition that tells them apart may be missing. Identical values can stand only once.

Target: Calmodulin-1 (Homo sapiens) (UniProt P0DP23)
Test: small molecules binding calmodulin-1 with EGTA – biochemical, small-molecule microarray, Cy5-labelled CALM1, profiling panel (AID 1111);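 further: labelled calmodulin applied in Tris saline Tween buffer holding calcium plus EGTA and DTT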
Settings: Cy5-CALM1 binding fluorescence, higher = more signal

| Compound | composite z-score |
| --- | --- |
| CC(CO)N1C(=O)[C@@H]2C3C(=O)OCCC=C[C@H]3OC23C=CCN(CCN2CCOCC2)C(=O)[C@@H]13 (some centres undefined) | -0.0612 and -0.561 |
| COC(=O)C1=C(C)N(Cc2ccccc2)C2=C(C(C)=O)[C@H](c3ccccc3)[C@@](O)(C(=O)OC)C(=O)N2[C@@H]1c1ccccc1 | -0.271 and -0.503 |
| CC(C)=NOC[C@@H](O)COCc1ccco1 | -0.614 |
| C[C@@H]1CC[C@H]2C(=O)NC[C@@H](O)CN2[C@H]1c1ccc(Br)cc1 | -0.234 and -0.448 |
| CCOC(=O)[C@@H]1CC2O[C@]23C[C@@H]1C(=O)N1CCC[C@@H]1[C@H]3O[Si](C)(C)C(C)(C)C (some centres undefined) | -0.46 and -0.641 |
| C[N+](C)(C)CCCCNC(=O)[C@H]1C[C@H]2C(=O)N[C@@H](CCCC[N+](C)(C)C)C(=O)N2[C@H]1c1ccc(O)cc1 | -0.0061 and -1.63 |
| CC(C)[Si]1(C(C)C)OCc2cc(CCCc3cc4c(c(CCc5ccccc5)n3)[Si](C(C)C)(C(C)C)OC4)nc(CCc3ccccc3)c21 | -0.372 and -0.238 |
| COC(=O)C1=C(C)N(Cc2ccccc2)C2=C3C(=O)N(c4ccccc4)C(=O)[C@@H]3[C@@](O)(C(=O)OC)C(=O)N2[C@@H]1c1ccccc1 | -0.101 and -0.0398 |
| CO[C@H]1COC(=O)CC=C[C@H](C)[C@H](OC)COC(=O)[C@@H](C)COC(=O)CC=C[C@@H]1C | -1.51 and -1.76 |
| C=CCN(C(=O)C1N(c2ccc(CCO)cc2)C(=O)C2C(C(=O)O)C3C=CC21O3)c1ccc(OC)cc1 (centres undefined) | -0.394 and -0.181 |
| COC(=O)[C@@]1(Cc2ccc(F)cc2)[C@H]2c3cc(C(=O)N4CCCC4)n(Cc4c(CO)[nH]cc(C)c4=O)c3C[C@H]2CN1C(=O)c1ccccc1 | 1.41 and 0.252 |
| CC(CO)N1C(=O)[C@@H]2C3C(=O)OCCC=C[C@H]3OC23C=CCN(c2ccc(Cl)cc2)C(=O)[C@@H]13 (some centres undefined) | 0.136 and 0.0733 |
| C=CCN(CCCC)C(=O)C(c1cccs1)N(C(=O)/C=C\C(=O)O)c1c(Cl)cccc1CO (centres undefined) | -0.731 and -0.883 |
| CCOC(=O)C[C@H]1[C@H](OC(=O)c2ccccc2-c2ccccc2)[C@@H](NC(=O)c2ccccc2)c2cc(OCCCO)ccc2N1C(=O)c1ccc2ccccc2n1 | -0.118 and 1.47 |
| C=CCN(C(=O)C1N(c2c(Cl)cccc2CO)C(=O)C2C(C(=O)O)C3C=CC21O3)C(C)(C)C (centres undefined) | -0.68 and -0.347 |
| C#CCCCON=C1C[C@@H](O)[C@@H](O)[C@@H]2[C@@H]3C(=O)N(C4CCCCC4)C(=O)[C@@H]3CC[C@H]12 | 0.974 |
| C=CCN(CCCC)C(=O)C1N(c2ccc(CCO)cc2)C(=O)C2C(C(=O)O)C3C=CC21O3 (centres undefined) | -0.828 and -1.3 |
| C=CCN(C(=O)C1N(c2c(Cl)cccc2CO)C(=O)C2C(C(=O)O)C3C=CC21O3)c1ccc(OC)cc1 (centres undefined) | -0.746 and -0.798 |
| CON(C)C(=O)c1nnc2c3ccccc3n(S(=O)(=O)c3ccc(C)cc3)c2n1 | 0.761 and -0.142 |
| CCCC[C@@H]1CN2[C@H](c3ccc(Br)cc3)[C@@H](C)CC[C@H]2C(=O)O1 | -0.254 and -0.255 |

| Compound | composite z-score |
| --- | --- |
| C=CCN(CCCCC)C(=O)C1N(c2ccc(CCO)cc2)C(=O)C2C(C(=O)O)C3C=CC21O3 (centres undefined) | -1.51 and -0.989 |
| C=CCN(Cc1ccccc1)C(=O)C1N(C(C)(C)CO)C(=O)C2C(C(=O)O)C3C=CC21O3 (centres undefined) | -0.23 and -0.697 |
| O=C1C[C@]2(c3ccc([N+](=O)[O-])cc3)C(=O)N(Cc3ccccc3)c3cc(CO)ccc3[C@H]2N1C1CCCCC1 | -0.135 and 1.19 |
| C=CCN(Cc1ccccc1)C(=O)C(c1cccs1)N(C(=O)/C=C\C(=O)O)c1c(Cl)cccc1CO (centres undefined) | -0.374 and -0.222 |
| CCOC(=O)c1ccc(NC(=O)O[C@H]2[C@H](OC(=O)Nc3ccccc3)[C@@H](OC(=O)Nc3ccccc3)[C@@H](OC)O[C@@H]2CO)cc1 | 2.04 and 1.81 |
| C=C(C)C(=O)OC[C@@H]1CN2[C@@H](CC[C@@H](C)[C@@H]2c2ccc(Br)cc2)C(=O)O1 | -0.265 |
| CC(CO)N1C(=O)[C@@H]2C3C(=O)OCCC=C[C@H]3OC23C=CCN(Cn2nnc4ccccc42)C(=O)[C@@H]13 (some centres undefined) | -0.184 and -0.298 |
| O=C(NN=C1C[C@@H](O)[C@@H](O)[C@@H]2[C@@H]3C(=O)N(Cc4ccc5c(c4)OCO5)C(=O)[C@@H]3CC[C@H]12)OCc1ccccc1 | -0.643 |
| COC(=O)[C@@]1(Cc2ccc(OC)cc2)[C@H]2c3cc(C(=O)N(C)C)n(Cc4ccc(O)c(OC)c4)c3C[C@H]2CN1C(=O)c1ccccc1 | 2.32 and 1.21 |
| O=C1NC(=O)C2C1C=CC(C(O)c1ccc([N+](=O)[O-])cc1)N2Nc1ccc(Cl)cc1Cl (centres undefined) | 1.01 and 1.48 |
| CC(C)=CCCC(C)=CCON=C1C[C@@H](O)[C@@H](O)[C@@H]2[C@@H]3C(=O)N([C@@H](C)c4ccccc4)C(=O)[C@@H]3CC[C@H]12 | -0.282 |
| COC(=O)C1=C(C)N(Cc2ccccc2)C2=C3C(=O)CCC[C@@H]3[C@@](O)(C(=O)OC)C(=O)N2[C@@H]1c1ccccc1 | -0.255 and -0.674 |
| CCCC[C@@H]1CN2[C@@H](CC[C@@H](C)[C@@H]2c2ccc(Br)cc2)C(=O)O1 | 0.0614 and 0.32 |
| CCN1C(=O)[C@H]2[C@H]3[C@H](O)[C@H](O)CC(=NOC)[C@@H]3CC[C@H]2C1=O | -0.472 |
| CC(C)OC(=O)C=C1C[C@@H](c2cccc(C(F)(F)F)c2)O[C@@H](c2cccc(C(F)(F)F)c2)O1 | 1.21 and 0.297 |
| CC(C)=NO[C@@H](C)c1cc(-c2c(C)cc(C)cc2C)no1 | -0.35 |
| C=CCN(C(=O)C1N(CCOCCO)C(=O)C2C(C(=O)O)C3C=CC21O3)c1ccc(OC)cc1 (centres undefined) | -0.315 and -1.35 |
| C=CCN(C(=O)C(c1cccs1)N(CCOCCO)C(=O)/C=C\C(=O)O)c1ccc(OC)cc1 (centres undefined) | -0.328 and -1.13 |
| C=CCN(Cc1ccccc1)C(=O)C(c1cccs1)N(C(=O)/C=C\C(=O)O)c1ccc(CCO)cc1 (centres undefined) | -0.729 and -1 |
